Measurements from PubChem BioAssay (NCATS).
Results filed as inconclusive are left out. The source made the active and inactive calls. Calls come from the whole dose curve; as a rule, active = well fitted curve in the direction sought with a large enough effect; inconclusive = small, poorly fitted or top-dose-only effect, or another doubt; inactive = no such curve, though single readings can be large; an effect the other way counts as inactive or inconclusive.

Columns and labels:
[1] = qHTS of pediatric cancer cell lines to identify multiple opportunities for drug repurposing: Primary screen for SJ-GBM2 cells (AID 1347091)
In short: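 Cell viability, CellTiter-Glo luminescence; 500-1,000 cells/well, 8- or 11-point titration, 48 h compound exposure at 37 degrees C, 5% CO2. Controls: DMSO neutral, bortezomib 2.3 µM final as positive.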

[2] = qHTS of pediatric cancer cell lines to identify multiple opportunities for drug repurposing: Primary screen for A673 cells (AID 1347092); note: nearly all actives have a fitted effect of over 45% in size
In short: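 A673 cells (500-1,000 cells/well in growth media) were pre-incubated 5 h at 37 degrees C, then exposed to compounds for 48 h. Viability was read as CellTiter-Glo luminescence; concentration-response curves came directly from the primary screen.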

[3] = qHTS of pediatric cancer cell lines to identify multiple opportunities for drug repurposing: Primary screen for NB-EBc1 cells (AID 1347095)
In short: (§1)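 CRCs from 8- or 11-point titrations (lowest final 0.59 nM NPC, 0.78 nM MIPE). Cell viability: CellTiter-Glo after 48 h incubation, 15 min room-temperature development, luminescence imaging.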

[4] = qHTS of pediatric cancer cell lines to identify multiple opportunities for drug repurposing: Primary screen for SK-N-SH cells (AID 1347098); note: nearly all actives have a fitted effect of over 65% in size
In short: (§2)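 Cells (500-1,000/well) rested 5 h, then received compounds for 48 h; metabolically active cells were measured by CellTiter-Glo luminescence. Final concentrations spanned up to 46 µM (MIPE, 11-point) or 0.59 nM-46 µM (NPC, 8-point) in primary screens, 11-point in follow-ups.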

[5] = qHTS of pediatric cancer cell lines to identify multiple opportunities for drug repurposing: Primary screen for NB1643 cells (AID 1347099); note: nearly all actives have a fitted effect of over 50% in size
In short: as §1

[6] = qHTS of pediatric cancer cell lines to identify multiple opportunities for drug repurposing: Primary screen for SK-N-MC cells (AID 1347093)
In short: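 Metabolically active cells were quantified by ATP-dependent luminescence (CellTiter-Glo, 15 min at room temperature) following 48 h treatment. Cells had been plated at 500-1,000 per well and settled for 5 h beforehand.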

[7] = qHTS of pediatric cancer cell lines to identify multiple opportunities for drug repurposing: Primary screen for U-2 OS cells (AID 1347096); note: nearly all actives have a fitted effect of over 50% in size
In short: as §2

[8] = qHTS of pediatric cancer cell lines to identify multiple opportunities for drug repurposing: Primary screen for Saos-2 cells (AID 1347097); note: nearly all actives have a fitted effect of over 40% in size
In short: as §1

[9] = qHTS of pediatric cancer cell lines to identify multiple opportunities for drug repurposing: Primary screen for BT-37 cells (AID 1347094)
In short: as §1
Potency is the fitted concentration of half-maximal effect.

Row | Compound | Potency [1] | Potency [2] | Potency [3] | Potency [4] | Potency [5] | Potency [6] | Potency [7] | Potency [8] | Potency [9]
1 | COc1ccc(CCC(=O)Nc2nc3ccc(Cl)cc3s2)cc1OC | inactive | 18.7 µM (active) | inactive | 9.61 µM (active) | 5.26 µM (active) | – | – | – | –
2 | c1cc(OCCN2CCCCC2)cc(-c2n[nH]c3ccc(-c4ncn[nH]4)cc23)c1 | inactive | 9.35 µM (active) | inactive | – | 5.9 µM (active) | 16.6 µM (active) | inactive | inactive | –
3 | Cc1ccccc1C(=O)c1ccc(Nc2ccc(Br)cc2N)cc1Cl | 23.5 µM (active) | 18.7 µM (active) | – | inactive | 20.9 µM (active) | 16.6 µM (active) | – | 18.7 µM (active) | –
4 | Cc1csc(-c2nnc(Nc3ccc(Oc4ncccc4-c4ccnc(N)n4)cc3)c3ccccc23)c1 | 0.003 µM (active) | 14.8 µM (active) | – | – | – | 0.0037 µM (active) | inactive | – | –
5 | CC=C(C(=CC)c1ccc(O)cc1)c1ccc(O)cc1 | 20.9 µM (active) | 23.5 µM (active) | – | – | – | 11.8 µM (active) | inactive | 18.7 µM (active) | –
6 | C[C@@]1(C(=O)Nc2ccc(F)nc2)CCCN1c1nc(Nc2cc(C3CC3)[nH]n2)c2cccn2n1 | 0.187 µM (active) | 0.0935 µM (active) | 0.0264 µM (active) | 1.92 µM (active) | 0.0935 µM (active) | 0.001 µM (active) | inactive | 1.05 µM (active) | –
7 | CC(C)C[C@@H](C(=O)N[C@H](C(=O)OC1CCCC1)c1ccccc1)[C@H](O)C(=O)NO | 20.9 µM (active) | 14.8 µM (active) | 18.7 µM (active) | – | 18.7 µM (active) | 18.7 µM (active) | inactive | 16.6 µM (active) | –
8 | CC(=O)OCC(=O)[C@@]12OC(C)(C)O[C@H]1C[C@H]1[C@@H]3C[C@H](F)C4=CC(=O)C=C[C@]4(C)[C@@]3(F)[C@@H](O)C[C@@]12C | inactive | inactive | inactive | inactive | inactive | – | inactive | – | inactive
9 | CCc1cc(-c2n[nH]c(C)c2-c2ccc3c(c2)OCCO3)c(O)cc1O | 6.62 µM (active) | 7.43 µM (active) | 4.69 µM (active) | 9.61 µM (active) | 10.5 µM (active) | 10.5 µM (active) | 11.8 µM (active) | 14.8 µM (active) | –
10 | OC1CCC(Nc2ncc3nc(Nc4c(F)cc(F)cc4F)n([C@@H]4CCOC4)c3n2)CC1 (stereo partly drawn) | 9.35 µM (active) | 9.35 µM (active) | 5.26 µM (active) | inactive | – | – | – | – | –
11 | COc1cc(Cl)cn2c(-c3cccc(NC4CNC4)n3)cnc12 | 5.26 µM (active) | 4.69 µM (active) | 2.96 µM (active) | – | 10.5 µM (active) | 2.96 µM (active) | – | – | –
12 | CNc1nc(-c2ccc3c(N)n[nH]c3c2)cc(N2C[C@@H](C(=O)NC3CCCCC3)CC[C@@H]2C)n1 | 23.5 µM (active) | – | – | – | – | 4.18 µM (active) | – | – | –
13 | CC1(C)C(N(O)C(=O)Nc2ccc(Cl)cc2)N(c2ccc(Cl)cc2)C(=O)N1CC(=O)NN=CC=Cc1ccc([N+](=O)[O-])o1 (stereo not drawn) | 18.7 µM (active) | 23.5 µM (active) | – | – | 20.9 µM (active) | – | inactive | – | –
14 | C[C@@H](N)c1ccc(C(=O)Nc2ccnc3[nH]ccc23)cc1 | 11.8 µM (active) | 9.35 µM (active) | – | 21.5 µM (active) | – | 26.4 µM (active) | – | 14.8 µM (active) | –
15 | O=C(O)CCNc1cc(N2CCc3ccccc3CC2)nc(-c2ccccn2)n1 | inactive | 18.7 µM (active) | 23.5 µM (active) | – | 11.8 µM (active) | 23.5 µM (active) | – | – | –
16 | Cc1c(C(=O)Nc2ccc(N3C[C@@H](C)O[C@@H](C)C3)nc2)cccc1-c1ccc(OC(F)(F)F)cc1 | 18.7 µM (active) | 7.43 µM (active) | 14.8 µM (active) | 3.41 µM (active) | – | 16.6 µM (active) | – | 18.7 µM (active) | –
17 | CO[C@@H]1C(N(C)C(=O)c2ccccc2)C[C@H]2O[C@]1(C)n1c3ccccc3c3c4c(c5c6ccccc6n2c5c31)C(=O)NC4=O (stereo partly drawn) | 2.35 µM (active) | – | – | 6.07 µM (active) | – | 1.32 µM (active) | – | – | inactive
18 | Cc1cc(-c2ncc(CC(=O)Nc3ccc(-c4cnccn4)cn3)cc2C)ccn1 | inactive | – | – | – | 16.6 µM (active) | 16.6 µM (active) | inactive | – | –
19 | Cn1c(=O)c(Oc2ccc(F)cc2F)cc2cnc(NC3CCOCC3)nc21 | inactive | – | inactive | inactive | inactive | inactive | inactive | – | inactive
20 | COc1cc2nc(-c3cc(F)ccc3O)nc(N[C@@H]3CNC[C@@H]3C(C)(C)O)c2cc1OC | 23.5 µM (active) | – | – | 30.4 µM (active) | 16.6 µM (active) | – | – | 9.35 µM (active) | 27.3 µM (active)
